# Screening results (PubChem BioAssay)
# Hits are enriched below; roughly 4.7% of the tested compounds scored in any of these assays.
# Pemphigus Ab inh – inhibitors of pemphigus antibody binding to DSG3, primary screen, biochemical, bead-based, flow cytometry, scFv-GFP. Desmoglein-3 (Homo sapiens), P32926. DSG3-coupled beads, scFv-anti-DSG3-GFP binding; hits give low values. binding (percent of control), % at 10 µM. 0.48% of 310,000 active. AID 588358, 2011;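 active = binding more than 3 SD below its plate's average and above zero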;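 also: hits lower antibody fragment binding to DSG3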
# MPTP block – mitochondrial permeability transition pore inhibitors, primary screen, biochemical, isolated mouse mitochondria, absorbance. Ca2+ swelling absorbance, 30 min. inhibition, % at 10 µM. 1.4% of 360,000 active. AID 602449, 2012;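 active = inhibition of 50% or more, scaled per plate between neutral and stimulator controls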
# rCAG binder – binders of r(CAG) RNA repeats, primary screen, biochemical, fluorescence. r(CAG) RNA repeat, TO-PRO-1 dye displacement fluorescence. inhibition, % at 3 µM. 1.3% of 370,000 active. AID 651821, 2012;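 active = inhibition above the plate cutoff, the mean of all test compounds on that plate plus 3 SD, cut at about 35% in these data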;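 also: higher means more dye released from RNA so lower well fluorescence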
# KLK7 zymogen act – proKLK7 zymogen activators, primary screen, biochemical, fluorescence intensity | AID 652039, 2013 | activation, % at 7 µM | 0.9% of 370,000 active | Kallikrein-7 (Homo sapiens), P49862 | purified proKLK7, EDANS-DABCYL substrate fluorescence; 100% is mature enzyme control, 0% vehicle;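 active = activation above the mean of all tested compounds plus 3 SD, computed per campaign excluding outliers beyond control limits, cut at about 13% in these data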
# Target sequence (P49862 whole entry, looked up): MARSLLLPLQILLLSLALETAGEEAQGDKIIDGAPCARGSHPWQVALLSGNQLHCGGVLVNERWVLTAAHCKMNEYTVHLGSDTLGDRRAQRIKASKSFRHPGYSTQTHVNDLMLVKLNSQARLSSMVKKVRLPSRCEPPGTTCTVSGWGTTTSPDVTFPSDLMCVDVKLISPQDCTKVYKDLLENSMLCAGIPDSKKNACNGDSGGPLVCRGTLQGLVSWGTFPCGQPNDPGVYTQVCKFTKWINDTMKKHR
# ADAM17 inh – ADAM17 inhibitors, primary screen, biochemical, QFRET; Disintegrin and metalloproteinase domain-containing protein 17 (Homo sapiens), P78536; recombinant ADAM17, EDANS/DABCYL FRET peptide cleavage; inhibition, % at 6.95 µM; 0.83% of 370,000 active; AID 720648, 2013;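 active = inhibition above the mean of compounds lying between control limits plus 3 SD, set per campaign, cut at about 8.5% in these data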
# ADAM10 inh – human ADAM10 inhibitors, primary screen, biochemical, QFRET, HTS. 0.62% of 370,000 active. Disintegrin and metalloproteinase domain-containing protein 10 (Homo sapiens), O14672. inhibition, % at 7 µM. recombinant ADAM10, EDANS/DABCYL FRET peptide cleavage, 3 h;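 active = inhibition above a per-campaign cutoff equal to the mean of compounds falling between control-based bounds plus 3 SD, cut at about 20% in these data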
# ADAM10 counter – ADAM10 inhibitors, counter-screen for ADAM17 exosite inhibitor project, biochemical, FRET, human ADAM10. shares compounds with ADAM17 inh. recombinant ADAM10, EDANS/DABCYL FRET peptide cleavage, 3 h. inhibition, % at 6.95 µM. 47% of 2,900 active. AID 743256, 2014;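 active = mean inhibition over the triplicate runs exceeds the activity threshold set in the earlier primary screen, cut at about 20% in these data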
# ADAM17 confirm – ADAM17 inhibitors, hit retest, confirmation, biochemical, QFRET peptide cleavage | shares compounds with ADAM17 inh | recombinant ADAM17, EDANS/DABCYL QFRET peptide cleavage | inhibition, % at 6.95 µM | 65% of 2,900 active | AID 743257, 2014;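 active = mean inhibition across replicates above the hit cutoff set in the primary screen, cut at about 8.5% in these data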
# A number is an active result; – = inactive; · = no result given.
SMILES,Pemphigus Ab inh,MPTP block,rCAG binder,KLK7 zymogen act,ADAM17 inh,ADAM10 inh,ADAM10 counter,ADAM17 confirm
COC(=O)[C@]12CCCCC=C1N(Cc1ccc(OC)cc1)C(=O)[C@@H]2CC(=O)NCCc1ccccc1OC,·,·,–,–,–,–,·,·
CCOC(=O)[C@]12CCCC=C1N(Cc1cccc3ccccc13)C(=O)[C@H](CC(=O)NCCc1ccccc1OC)C2,·,–,–,–,9.7,–,23.9,16.6
CCOC(=O)c1c(-c2ccccc2)csc1NC(=O)CSc1nncs1,–,–,–,–,9.0,–,–,13
CCOc1ccc(S(=O)(=O)Nc2ccc(F)cc2)c(C)c1C,–,–,–,–,9.5,–,–,12
COc1cccc(CNC(=O)[C@H]2CCCN2C(=O)[C@H]2CCCN2C(=O)c2ccc(C)cc2)c1,·,·,–,–,–,–,·,·
CNc1nc(-c2ccc([N+](=O)[O-])cc2)cs1,·,–,–,–,–,–,·,·
COc1ccc(/C=N/NC(=O)C(=O)/C=C2\NC3(CCCC3)Cc3ccccc32)cc1,·,–,–,–,11,–,–,–
CC(=O)NC1CCCCN(Cc2ccc(Cl)cc2)C1=O (stereo not given),·,·,–,–,–,–,·,·
O=C(NCCc1nc2ccccc2[nH]1)/C(=C/c1ccc(F)cc1)NC(=O)c1ccco1,–,–,–,–,–,–,·,·
COc1ccc2c(c1)[C@@]1(OCCC=C[C@H]1C)C(=O)N2Cc1ccc(Br)cc1,·,·,–,–,–,–,·,·
CCCOc1ccc(CC(=O)NNC(=S)Nc2ccccc2)cc1Br,–,–,–,–,12.4,–,–,–
COc1cc(SC)ccc1C(=O)NCCOc1ccc(C)c(C)c1,–,–,–,–,8.8,–,–,11.9
CCOC(=O)CSc1nnc(-c2cc(OC)c(OC)c(OC)c2)o1,–,–,–,–,–,–,·,·
COC(=O)[C@]12C[C@H](CC(=O)N3CCCCC3)C(=O)N(Cc3ccc4c(c3)OCO4)C1=C[C@H](C(C)(C)C)O[C@@H]2C,·,·,–,–,–,–,·,·
CCOC(=O)c1sc(-c2cccs2)nc1C,–,–,–,–,–,–,·,·
Cc1onc(-c2ccccc2Cl)c1C(=O)Nc1ccc2c(c1)OCO2,–,–,–,–,10,–,–,–
CN(CC(=O)Nc1ccc(Cl)c(C(F)(F)F)c1)C(=O)c1ccc(OCC2CCCO2)cc1 (stereo not given),–,–,–,–,8.7,–,25.1,9.7
O=C(N[C@H]1C/C=C\C[C@@H](CC(=O)N(CCO)Cc2ccccc2)C(=O)NC[C@H](c2ccccc2)OC1=O)OCC1c2ccccc2-c2ccccc21,–,–,–,–,17.2,–,–,–
Cc1cc2c(nc1C)CCCN2S(=O)(=O)c1ccc(C#N)cc1,·,·,–,–,–,–,·,·
Cc1ccccc1C(=O)N1CCN(C(=O)C(=O)c2cccc(C(F)(F)F)c2)CC1,·,·,–,–,–,–,·,·
Cc1ccc(NC(=S)N/N=C/c2ccc([N+](=O)[O-])s2)cc1,–,–,–,–,11,–,33,19
Cc1cc(S(=O)(=O)Nc2ccc(C(=O)N3CCN(c4ccccc4O)CC3)cc2)ccc1F,–,–,–,–,10.0,–,–,8.6
